Results taken from PubChem BioAssay AID1159580 (chemical genetic matrix, 2015).
The campaign covered roughly 5,500 compounds. About 2,000 (36%) were called active. Inconclusive results (about 18%) are left out. Cut-off read from the data, not from the text of the source: active = normalized growth mostly below about 0.91 (no sharp cut-off); inconclusive = no clear call, values can overlap the other calls; inactive = mostly above about 0.92. The list shows a part of the results.

Assay: chemical genetic growth profiling, strain panel (AID 1159580);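 note: tested at 20 µM; growth read once vehicle control cultures reached saturation at 30 °C; 1 = growth at the plate median or of vehicle wells; lower values mean less growth of the strain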
Conditions: growth OD

Measured: normalized growth

Oc1ccc2c(c1)OCC1(O)Cc3cc(O)c(O)cc3C21 (configuration not stated)
inactive: S. cerevisiae deletion strains, locus YJL187C, strain SWE1, hits give low values 1.02 | S. cerevisiae deletion strains, locus YJR066W, strain TOR1, hits give low values 0.906 | S. cerevisiae deletion strains, locus YKL009W, strain mrt4, hits give low values 1.03 | S. cerevisiae deletion strains, locus YKL068W, hits give low values 0.997 | S. cerevisiae deletion strains, locus YKL085W, strain MDH1 (second series), hits give low values 0.978 | S. cerevisiae deletion strains, locus YKL085W, strain MDH1, hits give low values 0.978 | S. cerevisiae deletion strains, locus YKL160W, strain elf1, hits give low values 1.02 | S. cerevisiae deletion strains, locus YKR001C, strain vps1, hits give low values 1.03 | S. cerevisiae deletion strains, locus YKR026C, strain gcn3, hits give low values 1.04 | S. cerevisiae deletion strains, locus YKR091W, strain srl3, hits give low values 1.02 | S. cerevisiae deletion strains, locus YLL001W, strain dnm1, hits give low values 1.03 | S. cerevisiae deletion strains, locus YLL026W, hits give low values 1.02 | S. cerevisiae deletion strains, locus YLL041C, strain sdh2, hits give low values 1.02 | S. cerevisiae deletion strains, locus YLR027C, strain aat2, hits give low values 1.01 | S. cerevisiae deletion strains, locus YLR039C, strain RIC1, hits give low values 0.991 | S. cerevisiae deletion strains, locus YLR058C, strain SHM2, hits give low values 0.959 | S. cerevisiae deletion strains, locus YLR102C, strain apc9, hits give low values 0.991 | S. cerevisiae deletion strains, locus YLR113W, strain HOG1, hits give low values 1.05 | S. cerevisiae deletion strains, locus YLR221C, strain rsa3, hits give low values 1.02 | S. cerevisiae deletion strains, locus YLR258W, strain gsy2, hits give low values 1.03 | S. cerevisiae deletion strains, locus YLR262C, strain YPT6 (second series), hits give low values 1.04 | S. cerevisiae deletion strains, locus YLR268W, strain sec22, hits give low values 1.05 | S. cerevisiae deletion strains, locus YLR320W, strain mms22, hits give low values 1.04 | S. cerevisiae deletion strains, locus YLR342W, strain FKS1 (second series), hits give low values 1.05 | S. cerevisiae deletion strains, locus YLR342W, strain FKS1, hits give low values 1.03 | S. cerevisiae deletion strains, locus YLR357W, strain rsc2, hits give low values 1.03 | S. cerevisiae deletion strains, locus YLR370C, strain arc18, hits give low values 1.02 | S. cerevisiae deletion strains, locus YLR371W, strain rom2, hits give low values 0.988 | S. cerevisiae deletion strains, locus YLR384C, strain iki3, hits give low values 1.02 | S. cerevisiae deletion strains, locus YLR418C, strain cdc73, hits give low values 0.991 | S. cerevisiae deletion strains, locus YML016C, strain PPZ1, hits give low values 0.997 | S. cerevisiae deletion strains, locus YML032C, strain rad52, hits give low values 1.05 | S. cerevisiae deletion strains, locus YML120C, strain ndi1, hits give low values 1.03 | S. cerevisiae deletion strains, locus YML124C, strain tub3, hits give low values 0.999 | S. cerevisiae deletion strains, locus YMR058W, strain fet3, hits give low values 1.02 | S. cerevisiae deletion strains, locus YMR078C, strain ctf18, hits give low values 0.988 | S. cerevisiae deletion strains, locus YMR125W, strain sto1, hits give low values 1.04 | S. cerevisiae deletion strains, locus YMR129W, hits give low values 1.02 | S. cerevisiae deletion strains, locus YMR205C, strain PFK2, hits give low values 1.06 | S. cerevisiae deletion strains, locus YMR223W, strain ubp8, hits give low values 0.981 | S. cerevisiae deletion strains, locus YMR231W, strain pep5, hits give low values 1 | S. cerevisiae deletion strains, locus YMR307W, strain GAS1, hits give low values 1.11 | S. cerevisiae deletion strains, locus YNL067W, strain RPL9B, hits give low values 0.959 | S. cerevisiae deletion strains, locus YNL071W, strain lat1, hits give low values 1.03 | S. cerevisiae deletion strains, locus YNL128W, strain TEP1, hits give low values 0.983 | S. cerevisiae deletion strains, locus YNL183C, strain NPR1, hits give low values 0.948 | S. cerevisiae deletion strains, locus YNL209W, strain ssb2, hits give low values 1.01 | S. cerevisiae deletion strains, locus YNL233W, strain BNI4, hits give low values 1 | S. cerevisiae deletion strains, locus YNL248C, strain rpa49, hits give low values 1.03 | S. cerevisiae deletion strains, locus YNL250W, strain rad50, hits give low values 0.957 | S. cerevisiae deletion strains, locus YNL271C, strain bni1, hits give low values 0.983 | S. cerevisiae deletion strains, locus YNL298W, strain CLA4, hits give low values 0.996 | S. cerevisiae deletion strains, locus YNL307C, strain MCK1, hits give low values 0.994 | S. cerevisiae deletion strains, locus YNL322C, strain KRE1 (second series), hits give low values 1.02 | S. cerevisiae deletion strains, locus YNL322C, strain KRE1, hits give low values 0.981 | S. cerevisiae deletion strains, locus YNR049C, strain mso1, hits give low values 1.02 | S. cerevisiae deletion strains, locus YNR052C, strain pop2, hits give low values 0.959 | S. cerevisiae deletion strains, locus YOL006C, strain TOP1, hits give low values 1.18 | S. cerevisiae deletion strains, locus YOL012C, strain htz1 0.665 | S. cerevisiae deletion strains, locus YOL147C, strain pex11, hits give low values 1 | S. cerevisiae deletion strains, locus YOR001W, strain rrp6, hits give low values 1.04 | S. cerevisiae deletion strains, locus YOR061W, strain CKA2, hits give low values 1.03 | S. cerevisiae deletion strains, locus YOR069W, strain VPS5, hits give low values 1 | S. cerevisiae deletion strains, locus YOR070C, strain gyp1, hits give low values 1.01 | S. cerevisiae deletion strains, locus YOR080W, strain dia2, hits give low values 1.01 | S. cerevisiae deletion strains, locus YOR083W, strain WHI5, hits give low values 1.02 | S. cerevisiae deletion strains, locus YOR106W, strain vam3, hits give low values 1.05 | S. cerevisiae deletion strains, locus YOR136W, strain idh2, hits give low values 1.01 | S. cerevisiae deletion strains, locus YOR144C, strain elg1, hits give low values 1.01 | S. cerevisiae deletion strains, locus YOR184W, strain ser1, hits give low values 1.09 | S. cerevisiae deletion strains, locus YOR231W, strain MKK1, hits give low values 1.01 | S. cerevisiae deletion strains, locus YOR265W, strain rbl2, hits give low values 1.02 | S. cerevisiae deletion strains, locus YOR270C, strain vph1, hits give low values 1.16 | S. cerevisiae deletion strains, locus YOR290C, strain snf2, hits give low values 1.04 | S. cerevisiae deletion strains, locus YOR316C, strain cot1, hits give low values 0.986 | S. cerevisiae deletion strains, locus YPL051W, strain arl3, hits give low values 1.01 | S. cerevisiae deletion strains, locus YPL055C, strain LGE1, hits give low values 1.06 | S. cerevisiae deletion strains, locus YPL078C, strain atp4, hits give low values 1.03 | S. cerevisiae deletion strains, locus YPL106C, strain sse1, hits give low values 0.99 | S. cerevisiae deletion strains, locus YPL240C, strain hsp82, hits give low values 1.02 | S. cerevisiae deletion strains, locus YPL256C, strain CLN2, hits give low values 0.995 | S. cerevisiae deletion strains, locus YPR119W, strain clb2, hits give low values 0.978 | S. cerevisiae deletion strains, locus YPR141C, strain kar3, hits give low values 0.964 | S. cerevisiae deletion strains, locus YPR163C, strain tif3, hits give low values 0.996 | S. cerevisiae deletion strains, locus YPR167C, strain met16, hits give low values 0.992 | S. cerevisiae deletion strains, strain wtn01, hits give low values 1.02 | S. cerevisiae strains, strain wild type, hits give low values 1.03
